Screening data from PubChem.
A selection: hits, their analogues and other compounds. The true share with any hit is near 2.9%.
PLC-gamma1 inh = PLC-gamma1 (human) inhibition, primary screen | purified PLC-gamma1, fluorogenic substrate, fluorescence | inhibition, % at 12.2 µM | 370,000 tested, 0.84% active; in the data active = inhibition above about 9.5%
KLK7 zymogen act = activates the human kallikrein-7 zymogen. P49862. purified proKLK7, EDANS-DABCYL substrate fluorescence; 100% is mature enzyme control, 0% vehicle. activation, % at 7 µM. 370,000 tested, 0.9% active. AID 652039;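 active = activation above the mean of all tested compounds plus 3 SD, computed per campaign excluding outliers beyond control limits, cut at about 13% in these data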
PLC-beta3 inh = blocks human PLC-beta3 enzyme activity; Q01970; Purified PLC-beta3, fluorogenic substrate, fluorescence; inhibition, % at 12.2 µM; 370,000 tested, 0.18% active; AID 720704; in the data active = inhibition above about 11%;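 note: 0% = median of compound wells on plate and 100% = full blocker control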
ADAM17 inh = ADAM17 inhibition, QFRET primary screen | P78536 | recombinant ADAM17, EDANS/DABCYL FRET peptide cleavage | AID 720648 | 370,000 tested, 0.83% active | inhibition, % at 6.95 µM;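 active = inhibition above the mean of compounds lying between control limits plus 3 SD, set per campaign, cut at about 8.5% in these data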;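 note: 0% = DMSO-only wells as the low control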
Target sequence (P78536 215-824 limits assumed): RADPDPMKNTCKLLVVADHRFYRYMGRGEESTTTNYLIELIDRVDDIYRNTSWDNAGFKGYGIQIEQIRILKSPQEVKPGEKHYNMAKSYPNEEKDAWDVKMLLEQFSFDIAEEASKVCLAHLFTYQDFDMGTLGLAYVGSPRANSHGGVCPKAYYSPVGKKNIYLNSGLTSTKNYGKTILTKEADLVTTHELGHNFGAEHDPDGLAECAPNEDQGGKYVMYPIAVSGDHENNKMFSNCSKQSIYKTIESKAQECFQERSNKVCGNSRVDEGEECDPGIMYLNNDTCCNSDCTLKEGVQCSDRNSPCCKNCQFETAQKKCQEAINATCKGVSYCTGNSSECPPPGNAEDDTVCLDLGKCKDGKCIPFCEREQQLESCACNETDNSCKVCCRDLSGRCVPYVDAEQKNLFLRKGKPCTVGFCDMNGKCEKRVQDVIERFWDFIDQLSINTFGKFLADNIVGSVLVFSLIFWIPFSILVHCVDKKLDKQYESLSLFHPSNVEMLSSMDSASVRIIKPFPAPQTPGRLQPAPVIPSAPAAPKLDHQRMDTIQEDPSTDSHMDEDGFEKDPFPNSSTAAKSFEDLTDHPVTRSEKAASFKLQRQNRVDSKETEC
ADAM10 inh = ADAM10 inhibition, QFRET primary screen; recombinant ADAM10, EDANS/DABCYL FRET peptide cleavage, 3 h; inhibition, % at 7 µM; 370,000 tested, 0.62% active; AID 720582;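 active = inhibition above a per-campaign cutoff equal to the mean of compounds falling between control-based bounds plus 3 SD, cut at about 20% in these data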;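 note: 0% = DMSO wells while the 100% control is not disclosed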
ADAM10 counter = ADAM10 inhibition, counter-screen for ADAM17 exosite hits. recombinant ADAM10, EDANS/DABCYL FRET peptide cleavage, 3 h. shares compounds with ADAM17 inh. inhibition, % at 6.95 µM. 2,900 tested, 47% active;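 active = mean inhibition over the triplicate runs exceeds the activity threshold set in the earlier primary screen, cut at about 20% in these data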;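 note: 0% = DMSO wells and 100% = marimastat wells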
ADAM17 confirm = confirmation of inhibitors of human ADAM17; shares compounds with ADAM17 inh; recombinant ADAM17, EDANS/DABCYL QFRET peptide cleavage; inhibition, % at 6.95 µM; 2,900 tested, 65% active; AID 743257;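 active = mean inhibition across replicates above the hit cutoff set in the primary screen, cut at about 8.5% in these data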;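 note: 0% = DMSO wells and 100% = marimastat wells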
* marks the source's active call; other numbers are inactive results.

How did C[C@@H]1CN(c2ccc(N3CCNC[C@H]3C)cc2C#N)CCN1Cc1ccccc1 do in these assays?
PLC-gamma1 inh: -74; KLK7 zymogen act: 2; PLC-beta3 inh: -95; ADAM17 inh: -12; ADAM10 inh: -44

How did Cc1ccc(Cn2nnc3c2-c2cc(F)ccc2S(=O)(=O)N(C(C)(C)C)C3)cc1 do in these assays?
PLC-gamma1 inh: 9; KLK7 zymogen act: 0; PLC-beta3 inh: 4; ADAM17 inh: 9.5*; ADAM10 inh: 18; ADAM10 counter: 23*; ADAM17 confirm: 11*

What do the screens show for `Cn1c(Cn2c3ccccc3c3ccccc32)n[nH]c1=S`?
PLC-gamma1 inh: 3; KLK7 zymogen act: 0; PLC-beta3 inh: 0; ADAM17 inh: 10*; ADAM10 inh: 17; ADAM10 counter: 12; ADAM17 confirm: 7

How did O=C(NCc1ccccc1)C(C1CC1)n1c(=O)c(-c2ccco2)nc2ccccc21 (stereo not drawn) do in these assays?
PLC-gamma1 inh: -101; KLK7 zymogen act: 2; PLC-beta3 inh: -123; ADAM17 inh: -92; ADAM10 inh: -368

How did CC(Sc1ccc(S(=O)(=O)N2CCCCC2)cn1)C(N)=O (stereo not drawn) do in these assays?
PLC-gamma1 inh: 6; KLK7 zymogen act: 0; PLC-beta3 inh: 6; ADAM17 inh: 2; ADAM10 inh: 5

How did CC(C)Oc1ccc(C(=O)Nc2ccc(Cl)c(S(=O)(=O)Nc3ccc(Cl)cc3)c2)cc1 do in these assays?
PLC-gamma1 inh: 8; KLK7 zymogen act: 0; PLC-beta3 inh: 2; ADAM17 inh: 10*; ADAM10 inh: 18; ADAM10 counter: 26*; ADAM17 confirm: 16*

What do the screens show for `CCNC(=O)C1(C)CCCN(Cc2ccc(-n3ccnc3)cc2)C1` (stereo not drawn)?
PLC-gamma1 inh: 2; KLK7 zymogen act: 0; PLC-beta3 inh: 3; ADAM17 inh: -4; ADAM10 inh: -9

Results for Clc1ccccc1Cn1nnc2c(N3CCCC3)ncnc21 ?
PLC-gamma1 inh: 3; KLK7 zymogen act: 1; PLC-beta3 inh: -3; ADAM17 inh: -4; ADAM10 inh: -4

How did Nc1ccc(N=Nc2ccccc2)c2cccnc12 do in these assays?
PLC-gamma1 inh: 3; KLK7 zymogen act: 0; PLC-beta3 inh: -3; ADAM17 inh: 9.5*; ADAM10 inh: 16; ADAM10 counter: 25*; ADAM17 confirm: 14*

How did CCOCCCNC(=S)NCCCNc1nc2cc3c(cc2cc1C#N)OCO3 do in these assays?
PLC-gamma1 inh: -131; KLK7 zymogen act: 5; PLC-beta3 inh: -142; ADAM17 inh: -262; ADAM10 inh: inactive

Results for COc1cc(-c2ccc3c(=O)c4ccccc4n(C)c3c2)cc(OC)c1OC ?
PLC-gamma1 inh: -314; KLK7 zymogen act: -8; PLC-beta3 inh: -420; ADAM17 inh: -48; ADAM10 inh: -156

Results for CC(c1nnnn1C1CCCCC1)N(Cc1ccccc1)Cc1cccnc1 (stereo not drawn) ?
PLC-gamma1 inh: 6; KLK7 zymogen act: 0; PLC-beta3 inh: 6; ADAM17 inh: 9.4*; ADAM10 inh: 18; ADAM10 counter: 4; ADAM17 confirm: 2

Results for C[C@@H]1CN([C@H](C)CO)C(=O)Cc2cc(NS(=O)(=O)c3ccc(F)cc3)ccc2O[C@H]1CN(C)Cc1ccc(C(=O)O)cc1 ?
PLC-gamma1 inh: 4; KLK7 zymogen act: 0; PLC-beta3 inh: 2; ADAM17 inh: -5; ADAM10 inh: -12

Results for CCN(c1ccccc1)S(=O)(=O)c1c[nH]c2ccc([N+](=O)[O-])cc12 ?
PLC-gamma1 inh: -1; KLK7 zymogen act: 0; PLC-beta3 inh: -1; ADAM17 inh: 9.3*; ADAM10 inh: 6; ADAM10 counter: 32*; ADAM17 confirm: 16*

What do the screens show for `CCCC[C@@H]1CNCCN1CCc1cc(C(F)(F)F)cc(C(F)(F)F)c1`?
PLC-gamma1 inh: 9; KLK7 zymogen act: 0; PLC-beta3 inh: 11; ADAM17 inh: 9.0*; ADAM10 inh: 4; ADAM10 counter: 0; ADAM17 confirm: 0

How did CC(=O)Nc1cncc(-c2cccc(C(=O)NC3CC3)c2)n1 do in these assays?
PLC-gamma1 inh: 2; KLK7 zymogen act: 0; PLC-beta3 inh: -1; ADAM17 inh: -3; ADAM10 inh: -23

How did COc1ccc(NC(=O)c2ccc3c(c2)NC(=O)CS3)cc1 do in these assays?
PLC-gamma1 inh: 9; KLK7 zymogen act: 2; PLC-beta3 inh: 1; ADAM17 inh: 9.5*; ADAM10 inh: 4; ADAM10 counter: 9; ADAM17 confirm: 6

How did CC(=O)Oc1ccc2c(C)cc(=O)oc2c1C(=O)c1ccccc1 do in these assays?
PLC-gamma1 inh: -17; KLK7 zymogen act: 10; PLC-beta3 inh: -17; ADAM17 inh: -14; ADAM10 inh: -65

Results for CC(C)[C@H](NC(=O)C1CCCC1)C(=O)N1CCC[C@H]1C(=O)NCCc1ccccc1Cl ?
PLC-gamma1 inh: 1; KLK7 zymogen act: 0; PLC-beta3 inh: 4; ADAM17 inh: -2; ADAM10 inh: -5

What do the screens show for `Nc1[nH]c(C(=O)c2ccccc2)c(-c2ccc(Cl)cc2)c1C(=O)NCCC1=CCCCC1`?
PLC-gamma1 inh: 0; PLC-beta3 inh: -1; ADAM17 inh: -1; ADAM10 inh: 0

Results for C[C@@H]1[C@@H](O)C[C@@]2(C[C@H](O)c3ccccc3O2)O[C@H]1c1ccccc1 ?
PLC-gamma1 inh: 1; KLK7 zymogen act: 0; PLC-beta3 inh: -2; ADAM17 inh: 3; ADAM10 inh: -1

What do the screens show for `O=C(Nc1cccc(Oc2ccccc2)c1)C1Cc2c(-c3cccc(F)c3)ccnc2O1` (stereo not drawn)?
PLC-gamma1 inh: 1; KLK7 zymogen act: 0; PLC-beta3 inh: 0; ADAM17 inh: 15*; ADAM10 inh: 15; ADAM10 counter: 15; ADAM17 confirm: 11*

What do the screens show for `CC(=O)Nc1ccc(S(=O)(=O)N(C)c2ccc(OCCOc3cccc(C)c3)cc2)cc1`?
PLC-gamma1 inh: -5; KLK7 zymogen act: 0; PLC-beta3 inh: -13; ADAM17 inh: 8.7*; ADAM10 inh: -3; ADAM10 counter: 26*; ADAM17 confirm: 14*

Results for O=C(Nc1ccc(F)cc1)c1ccccc1Oc1ccc(C(F)(F)F)cc1[N+](=O)[O-] ?
PLC-gamma1 inh: 2; KLK7 zymogen act: 1; PLC-beta3 inh: 5; ADAM17 inh: 11*; ADAM10 inh: 17; ADAM10 counter: 23*; ADAM17 confirm: 12*
